{"source": "PubChem BioAssay (EPA / NIEHS)", "note": "Records with an inconclusive call do not appear. Activity calls are given as the source filed them. Rule for the calls: active = hit-call score of the fitted dose curve at least 0.9, where 1 is the maximum; inconclusive = response in the unintended direction; inactive = score below 0.9.", "data": [{"biological_target": "Peroxisome proliferator-activated receptor gamma (Homo sapiens) (UniProt P37231)", "sequence (P37231 whole entry, looked up)": "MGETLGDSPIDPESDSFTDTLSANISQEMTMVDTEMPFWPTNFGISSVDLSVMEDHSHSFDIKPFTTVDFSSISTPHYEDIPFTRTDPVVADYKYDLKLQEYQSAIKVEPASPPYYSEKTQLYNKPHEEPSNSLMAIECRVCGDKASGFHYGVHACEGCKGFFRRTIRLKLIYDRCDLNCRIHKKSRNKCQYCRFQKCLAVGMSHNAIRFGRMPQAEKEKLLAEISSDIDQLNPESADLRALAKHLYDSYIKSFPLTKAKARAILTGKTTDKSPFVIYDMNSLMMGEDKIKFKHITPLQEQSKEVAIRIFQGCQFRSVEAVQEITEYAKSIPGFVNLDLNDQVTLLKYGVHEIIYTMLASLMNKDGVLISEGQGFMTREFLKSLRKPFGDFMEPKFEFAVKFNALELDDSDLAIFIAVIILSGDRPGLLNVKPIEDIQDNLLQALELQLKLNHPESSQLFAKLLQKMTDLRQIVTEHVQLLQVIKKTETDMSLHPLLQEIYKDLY", "experiment": "OT_PPARg_PPARgSRC1_0480: Odyssey Thera (OT) 8-hour Protein-Complementation Assay for Peroxisome Proliferator-activated Receptor Gamma / SRC-1 Co-activator (AID 2283387);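 note: nuclear to cytoplasmic split Venus YFP fluorescence ratio reporting PPARg SRC-1 interaction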", "protocol": "OT_PPARg_PPARgSRC1_0480 is a cell-based assay that uses HEK293T, a human kidney cell line, with measurements taken at 8 hours after chemical dosing in a 384-well plate.OT_PPARg_PPARgSRC1_0480 is one of one assay component(s) measured or calculated from the OT_PPARg_PPARgSRC1_0480 assay. It is designed to make measurements of protein fragment complementation, a form of binding reporter, as detected with fluorescence intensity signals by Protein-fragment Complementation technology.Data from the assay component OT_PPARg_PPARgSRC1_0480 was analyzed into 1 assay endpoint. This assay endpoint, OT_PPARg_PPARgSRC1_0480, was analyzed in the positive analysis fitting direction relative to DMSO as the negative control and baseline of activity. Using a type of binding reporter, measures of receptor for gain-of-signal activity can be used to understand the binding at the pathway-level as they relate to the gene PPARG. Furthermore, this assay endpoint can be referred to as a primary readout, because the performed assay has only produced 1 assay endpoint. To generalize the intended target to other relatable targets, this assay endpoint is annotated to the nuclear receptor intended target family, where the subfamily is non-steroidal.\nThe OT PPARg/SRC-1 assay assessed receptor-chemical interactions using a rapidly maturing, intensely fluorescent mutant of YFP known as Venus, rationally dissected into two separate fragments. The fragments were obtained as follows: first, fragments coding for YFP1 and YFP2 (corresponding to amino acid residues 1-158 and 159-239 of the full length YFP, respectively) were generated by oligonucleotide synthesis (Blue Heron Biotechnology), and then PCR mutagenesis was used to generate the mutant fragments IFP1 and IFP2. Fusion constructs were transfected into HEK293T cells with a (Gly4Ser)2 linker between the PPARg/SRC-1 and YFP fragment genes to facilitate complementation when interacting proteins bring fragments into close proximity. The construct is transiently transfected in HEK293T cells 48 hours prior to treatment with test compounds. Cells are seeded into optical quality 384-well poly-D-lysine coated plates in MEM alpha medium (Invitrogen) supplemented with 10 percent FBS (Gemini Bio-Products) 1 percent penicillin and 1 percent streptomycin, and grown in 37C incubator equilibrated to 5 percent CO2. Cells are allowed to adhere for 24 hours prior to treatment with compounds of interest or controls for 8 hours. Cells are fixed in 4 percent formaldehyde and stained with Draq5 (BioStatus) to identify cells and subcellular compartment boundaries prior to signal detection. 8 Images per well were acquired on an Evotec Opera at 2 wavelengths (488 and 635nm), and the ratio of fluorescence in the nucleus relative to fluorescence in the cytoplasm (N/C Ratio) in the 488nm channel was calculated for a minimum of 350 cells per image.", "values": [{"smiles": "CCOC(OCC)OCC", "outcome": "inactive"}, {"smiles": "CC(C)Nc1ccc(NC(C)C)c2c1C(=O)c1ccccc1C2=O", "outcome": "inactive"}, {"smiles": "CCC(Cc1c(I)cc(I)c(N)c1I)C(=O)O", "note": "(configuration not stated)", "outcome": "inactive"}, {"smiles": "Cc1ccc(O)c(-n2nc3ccccc3n2)c1", "outcome": "inactive"}, {"smiles": "CCCCOC(=O)[C@H](C)O", "outcome": "inactive"}, {"smiles": "CC(=O)CCC(C)C", "outcome": "inactive"}, {"smiles": "N#Cc1ccccc1O", "outcome": "inactive"}, {"smiles": "CCc1cc(Cc2cc(CC)c(N)c(CC)c2)cc(CC)c1N", "outcome": "inactive"}, {"smiles": "CCN=C1C=CC(=C(c2ccc(N(CC)CC)cc2)c2ccc(N(CC)CC)cc2)c2ccccc21", "outcome": "inactive"}, {"smiles": "O=C(c1ccccc1)c1ccc(O)cc1O", "outcome": "inactive"}, {"smiles": "F[Si-2](F)(F)(F)(F)F", "outcome": "inactive"}, {"smiles": "CCN=c1cc2oc3cc(NCC)c(C)cc3c(-c3ccccc3C(=O)OCC)c-2cc1C", "outcome": "inactive"}, {"smiles": "CCCCOC(=O)C(C)O", "note": "(configuration not stated)", "outcome": "inactive"}, {"smiles": "C[C@]12CC[C@H]3C(=CCc4cc(O)ccc43)[C@@H]1CCC2=O", "outcome": "inactive"}, {"smiles": "CC(C)(C)c1cc(Cc2cc(C(C)(C)C)c(O)c(C(C)(C)C)c2)cc(C(C)(C)C)c1O", "outcome": "inactive"}, {"smiles": "CCCCCCCCCc1ccc(OCCO)cc1", "outcome": "inactive"}, {"smiles": "Cc1ccc([N+](=O)[O-])c(C)c1", "outcome": "inactive"}, {"smiles": "CCCCC(CC)COC(=O)c1ccc(N(C)C)cc1", "note": "(configuration not stated)", "outcome": "inactive"}, {"smiles": "CC(C)OC=O", "outcome": "inactive"}, {"smiles": "OCC1CCCO1", "note": "(configuration not stated)", "outcome": "inactive"}, {"smiles": "CCCCCCCCCCCCCC[P+](CCCC)(CCCC)CCCC", "outcome": "inactive"}, {"smiles": "COCCOCCC[Si](C)(O[Si](C)(C)C)O[Si](C)(C)C", "outcome": "inactive"}, {"smiles": "CCCCCCCC/C=C\\CCCCCCCC(=O)OCC(O)CO", "note": "(configuration not stated)", "outcome": "inactive"}, {"smiles": "O=C1C=CC(=O)N1c1ccccc1", "outcome": "inactive"}, {"smiles": "CCCCCCCC/C=C\\CCCCCCCC(=O)N(C)CC(=O)O", "outcome": "inactive"}, {"smiles": "CCOC(=O)C1CC(=O)C(=C(O)C2CC2)C(=O)C1", "note": "(configuration not stated)", "outcome": "inactive"}, {"smiles": "CCCCCCCCCCCCC[N+](C)(C)Cc1ccccc1", "outcome": "inactive"}]}]}
